# From PubChem BioAssay AID1347075 (National Center for Advancing Translational Sciences (NCATS), 2019)
# The whole screen tested about 400,000 compounds, of which about 5,500 (1.4%) were called active. A call without a number means that no potency is given here. Inconclusive results (about 9%) are left out. Calls come from the whole dose curve; as a rule, active = well fitted cell-killing curve with a large enough effect; inconclusive = small, poorly fitted or top-dose-only effect, or effect the other way; inactive = flat fitted curve, though single readings scatter. Many of the other results were omitted from the sample, so actives are more common in it than they were.
# Assay: qHTS assay for MDR1-selective chemotherapeutics: Primary screen using the parental adenocarcinoma cell KB-3-1; note: nearly all actives have a fitted effect of over 60% in size
# Conditions: KB-3-1 viability, CellTiter-Glo ATP luminescence, 72 h; series mostly up to 46.1 µM
# Method in brief: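 Cytotoxicity measured as CellTiter-Glo luminescence after 72 h at 37 C. Compound titrations were pinned onto drug-naive KB-3-1 parental adenocarcinoma cells grown in DMEM with 10% FBS, and normalized data fitted to concentration-response curves.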
# Potency is the fitted concentration of half-maximal effect.
row,Structure (SMILES),Potency
1,O=C(c1ccc(Cl)cc1)n1nc(-c2cccnc2)nc1NCc1ccc(F)cc1,inactive
2,COc1ccc(NC(=S)SC)cc1OC,inactive
3,COc1cccc2c1C(=O)c1c(O)c3c(c(O)c1C2=O)CC(O)(C(C)=NNC(=O)c1ccc(Cl)c(Cl)c1)CC3OC1CC(N)C(O)C(C)O1 (stereo not given),2.06 µM (active)
4,Cc1cc(C)c(NC(=O)c2cc3sc(Cl)cc3n2C)c(C)c1,inactive
5,COc1cc(OC)c(N2CC(C(=O)Nc3cc(Cl)ccc3N3CCOCC3)CC2=O)cc1Cl (stereo not given),5.8 µM (active)
6,Cc1cccc(NC(=O)N2CCN(C)c3ncccc32)c1C,inactive
7,Cc1cc2nc(NC(=O)c3ccc(S(=O)(=O)N4CCOCC4)cc3)sc2cc1C,inactive
8,CCOc1ccccc1N1CCN(C(=O)c2ccc3[nH]c(C)c(C)c3c2)CC1,8.2 µM (active)
9,COc1ccc2cc(CNc3ccc(OC)c(OC)c3)c(=O)n(CC(=O)Nc3ccccc3F)c2c1,inactive
10,COc1ccccc1CN1CCN(Cc2cc(OC)c(OC)cc2OC)CC1,inactive
11,CN(C)c1ccc(CSc2ccccc2)cc1,inactive
12,Cc1ccc(C)c(NC(=O)CSC2=Nc3ccccc3N=C(c3ccc(F)cc3)C2)c1,inactive
13,CCOC(=O)C1CCCN(S(=O)(=O)c2cc(-c3cc(C)no3)ccc2OC)C1 (stereo not given),inactive
14,COc1ccc(C(=O)NNc2cc(C)nc(NNC(=O)c3ccc(OC)cc3)n2)cc1,inactive
15,COc1cc(NC(=O)CCn2nc(C)cc2C)cc(OC)c1OC,inactive
16,CCCCCn1c(=O)[nH]c2cc(C(=O)Nc3ccc(F)cc3)ccc2c1=O,inactive
17,N#C/C(=C\c1cccc(F)c1)c1nc(-c2cc3c(ccc4ccccc43)oc2=O)cs1,inactive
18,Cc1ccc(NC2=C(c3ccc(C(F)(F)F)cc3)C(=O)c3ccccc32)cc1F,inactive
19,CCN(CC)CCNCC(=O)Nc1ccc(Oc2ccccc2)cc1,inactive
20,Cc1ccc(CNC(=O)CN2CCN(Cc3ccc(Cl)cc3)C2=O)cc1,inactive
21,Fc1ccccc1Oc1ncnc2c1oc1ccccc12,inactive
22,COc1ccc(-n2nnc(-c3nsc(NC(=O)c4ccc(C)c(C)c4)n3)c2C)cc1Cl,inactive
23,CCOC(=O)C1CCCN(C(=O)c2ccc(-n3ccc4ccccc43)s2)C1 (stereo not given),inactive
24,CCOc1cc(/C=C(\C#N)c2nc(-c3cccs3)c(NC(C)=O)s2)ccc1O,8.2 µM (active)

row,Structure (SMILES),Potency
1,Cc1ccc(Cn2cc(CN3CC(N4CCN(C)CC4)CS3(=O)=O)nn2)cc1 (stereo not given),inactive
2,O=C(Cn1nc(C(F)(F)F)c2c1CCCC2)Nc1ccc(Cl)cc1,inactive
3,Cc1ccc(CNC(=O)c2c(O)nc3c(C)cccn3c2=O)cc1,inactive
4,O=C(Cn1ncc(N2CCCC2)c(Br)c1=O)c1ccc(Cl)cc1,inactive
5,COc1ccccc1N1CCN(CCCNC(=O)c2cnn(-c3ccccc3Cl)c2C2CCN(C(=O)OC(C)(C)C)CC2)CC1,inactive
6,CCCC1=Nc2cc(C(=O)NCCN3CCCC3)ccc2Sc2ccccc21,inactive
7,CCOC(=O)c1ccc2c(c1)nc(C)n2CC,inactive
8,COC(=O)C1=C(Nc2ccc(C)cc2)C=C(C)C(C(=O)OC)C1c1ccc(F)cc1 (stereo not given),11.2 µM (active)
9,Cc1cccc2c1-c1sc(C(=O)Nc3ccc(F)cc3F)cc1CO2,inactive
10,COc1ccc2sc(-c3ccc(S(C)(=O)=O)cc3)c(-c3ccc(C(N)=O)cc3)c2c1,inactive
11,COc1ccc(-c2csc(-c3c(N)c(C(=O)c4ccc(OC)c(OC)c4)n4ccccc34)n2)cc1,inactive
12,CCN(CC)CCCC(C)Nc1ccnc2cc(Cl)ccc12 (stereo not given),10.3 µM (active)
13,O=C(CCC1N=C2c3ccccc3N=C(SCc3ccccc3F)N2C1=O)NCCc1ccccc1 (stereo not given),inactive
14,Cc1noc(C)c1COC(=O)COc1ccc(-c2ccccc2)cc1,inactive
15,O=C(NCCCN1CCOCC1)c1cn(-c2ccccc2)nc1-c1ccc(F)cc1,inactive
16,COc1ccc(NC(=O)CSc2nnc(-c3nnn(-c4ccc(F)cc4)c3C)o2)cc1,inactive
17,COc1ccc(-c2noc(CCC(=O)N(C)c3ccccc3C)n2)cc1,inactive
18,Cc1nc2ccc(S(=O)(=O)N(CC(=O)Nc3ccc(F)cc3)Cc3ccccc3)cc2s1,inactive
19,CCCN(CCC)c1c([N+](=O)[O-])c(=O)oc2ccccc12,inactive
20,CCN1/C(=C\c2ccc3ccccc3[n+]2CC)Sc2cc(C)ccc21,4.61 µM (active)
21,Cn1nc(C(F)(F)F)c(C(=O)Nc2cccc(C(F)(F)F)c2)c1SCc1ccc(Cl)cc1,16.4 µM (active)
22,COc1cc2c(-c3ccc4c(c3)OCO4)c(-c3ccsc3)oc(=O)c2cc1OC,inactive
23,COc1ccc(Nc2cc(Sc3ccc(OC)cc3)ncn2)cc1,inactive
24,CCOc1ccc2nc(N3CCC(C(=O)Nc4cc(C)ccc4C)CC3)sc2c1,inactive

row,Structure (SMILES),Potency
1,Cc1ccc(C)c(S(=O)(=O)N2CCN(c3ncnc4sccc34)CC2)c1,9.2 µM (active)
2,COc1cc(C2CC(=O)Oc3cc(OC)c(OC)c(OC)c32)cc(OC)c1OC (stereo not given),inactive
3,O=C(NCc1ccccc1Cl)c1cccn1-c1nnc(N2CCCCC2)s1,inactive
4,O=C(CSc1ccsc1[N+](=O)[O-])N1CCCCC1,18.4 µM (active)
5,COc1cc(NC(=O)c2nn(-c3ccc(C)cc3)c(=O)c3c2c2ccccc2n3C)cc(OC)c1OC,inactive
6,O=C(NC1CCN(C(=S)Nc2ccc(Cl)cc2)CC1)C1CCCCC1,inactive
7,Cc1ccc(N(C)C(=O)C2CCN(S(=O)(=O)c3ccc4c(c3)CCCN4C(=O)C3CCC3)CC2)cc1,inactive
8,O=C(NC1CCCCC1)c1ccc2c(c1)N(Cc1ccc(Cl)cc1)C(=O)c1ccccc1S2=O (stereo not given),inactive
9,O=C(Nc1ccc2c(c1)CCC2)c1cccc(S(=O)(=O)N2CCN(c3ccc(F)cc3)CC2)c1,inactive
10,Cc1cccc(NC(=S)NCc2ccc3[nH]c4c(c3c2)CCCC4)c1,16.4 µM (active)
11,Cc1ccc(OCCSc2nc(-c3cccs3)nc3cc(=O)[nH]n23)cc1Cl,inactive
12,CCn1c(C)c(C)c2cc(C(=O)N3CCN(c4cccc(C)c4C)CC3)ccc21,inactive
13,O=C(NNC(=O)c1ccc(Cl)nc1)c1ccc(Br)cc1,inactive
14,CC(=O)c1cccc(Nc2ccc3cc(S(=O)(=O)N4CCC(C)CC4)ccc3n2)c1,inactive
15,Clc1ccc2nc(-c3ccccc3)nc(C(Cl)Cl)c2c1,3.26 µM (active)
16,Cn1c(-c2ccco2)nc2cc3ccccc3cc21,18.4 µM (active)
17,Cc1cccnc1NC(=O)c1cccc(S(=O)(=O)N2CCN(c3ccc(F)cc3)CC2)c1,20.6 µM (active)
18,O=C(CCC(=O)N1CC2CCCN2c2ccccc21)NCc1ccccc1Cl (stereo not given),inactive
19,Cc1cccc(NC(=O)CSc2nc3c([nH]c4ccccc43)c(=O)n2-c2cc(C)cc(C)c2)c1,inactive
20,COc1ccccc1CNC(=O)CCCn1c(=O)c2ccccc2n(CC(=O)Nc2ccc(C)cc2Cl)c1=O,inactive
21,Cc1ccccc1NC(=O)Cn1cc(C(=O)c2cccs2)c2ccccc21,inactive
22,Brc1nc2ncnc(NCc3ccco3)c2[nH]1,inactive
23,Cc1ccc(C2CCN(C(=S)Nc3cccc(Cl)c3)C2)cc1 (stereo not given),inactive
24,O=C(Nc1cccc(Cl)c1)c1csnn1,inactive

row,Structure (SMILES),Potency
1,Cc1ccc(C)c(N2CCN(C(=O)Cc3c(C(=O)O)c(C)cn3C)CC2)c1,inactive
2,O=C1CCc2cc(S(=O)(=O)Nc3cccc(Oc4ccccc4)c3)ccc2N1,inactive
3,COc1ccccc1NC(=O)CSC1=Nc2ccccc2C2=NC(CC(=O)NCc3cccs3)C(=O)N12 (stereo not given),inactive
4,Cc1cc(C)nc(NS(=O)(=O)c2ccc(NC(=O)c3cc(=O)c4ccc(C)c(C)c4o3)cc2)n1,inactive
5,Cc1c(/C=N/N2C(=O)C3C4C=CC(C4)C3C2=O)c2ccccc2n1C (stereo not given),inactive
6,CN(C)C1CN(Cc2cn(Cc3ccccc3)nn2)S(=O)(=O)C1 (stereo not given),inactive
7,CCC(Oc1ccccc1)C(=O)OCC(=O)Nc1c(C)nn(-c2ccccc2)c1C (stereo not given),inactive
8,CCC(=O)N1CCc2cc(Br)cc(S(=O)(=O)NCc3ccc(Cl)cc3)c21,inactive
9,CCCCn1c(CNC(=O)C23CC4CC(CC(C4)C2)C3)nnc1SCC(=O)Nc1ccc(C)cc1,inactive
10,COC(=O)c1cc(NC(=O)CCc2c(C)nc3c4c(C)cc(C)nc4nn3c2C)cc(C(=O)OC)c1,inactive
11,Cc1cccc(NC(=O)c2nc(S(=O)(=O)Cc3ccccc3)ncc2Cl)c1,5.8 µM (active)
12,Cc1nc(N=C(N)N)nc2c(C)cccc12,10.3 µM (active)
13,COc1ccccc1/C=N/N1CCN(Cc2ccccc2Cl)CC1,inactive
14,CC1=C(C)CC(C(=O)NNC(=O)c2ccccc2O)C(C(=O)O)C1 (stereo not given),inactive
15,CCOC(=O)C(=Cc1ccccc1)C(=O)c1ccccc1,20.6 µM (active)
16,COc1ccccc1CNS(=O)(=O)c1cc(Br)cc2c1N(C(C)=O)C(C)C2 (stereo not given),inactive
17,COc1ccc2c(c1OC)C(=O)OC2Nc1nc(-c2ccccc2)cs1 (stereo not given),3.66 µM (active)
18,O=S1(=O)CCOC[C@H](CC2CCCCC2)N1Cc1ccc(F)cc1,16.4 µM (active)
19,Cc1cc(C(=O)Nc2cccc(C(F)(F)F)c2)c2c(C)nn(-c3cccc(F)c3)c2n1,18.4 µM (active)
20,COc1ccc(CCNS(=O)(=O)c2ccc(C(=O)NCc3ccco3)cc2)cc1OC,inactive
21,O=C(CN1c2ccccc2S(=O)(=O)c2ccccc21)Nc1cccc(C(F)(F)F)c1,inactive
22,CCC1CCCCN1C(=O)Cn1c(=O)n(CCCCCC(=O)NCc2ccccc2)c(=O)c2sccc21 (stereo not given),inactive
23,Fc1ccc2nc(-c3ccccc3)nc(SCc3nnc(-c4ccccc4)o3)c2c1,inactive
